Screening data from PubChem BioAssay.
AMA1 RON2 block: disrupts binding of P. falciparum AMA1 to RON2 | AlphaScreen AMA1-biotinylated RON2 peptide binding | Potency, µM (highest dose often 58.2 µM), hits mostly inhibitors | 360,000 compounds, 0.2% hits; further: nearly all actives have a fitted effect of over 45% in size
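AMA1 (3D7) with his tag at 25 nM final met compounds first, then biotinylated RON2 peptide at 25 nM; detection used donor plus acceptor beads, 10 µg/mL apiece, read by AlphaScreen after 30 min at room temperature.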
HCV inh: blocks hepatitis C virus; Huh7.5.1 HCVcc-Cre infection, luciferase reporter, 44 h; 340,000 compounds, 3.4% hits; Potency, µM (series often up to 41.8 µM), hits mostly inhibitors
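Infectious HCV cell culture screen: compound-treated cells (1,000/well, pre-plated 4 h) are infected with HCVcc-Cre at roughly 0.5 moi and grown 44 h. Infection is quantified by luciferase signal after 15 min substrate incubation at room temperature.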
Pf growth 96h: inhibits malaria parasite growth, 96 h | P. falciparum luciferase reporter growth, 96 h | AID 504834 | Potency, µM (titrated, usually from 28.7 µM), actives largely listed as inhibitors | 320,000 compounds, 6.9% hits
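Cell-based qHTS: luciferase-tagged P. falciparum in erythrocytes (2% hematocrit, 0.05% parasitemia final) incubated with compounds for 96 hours, 37 C, 5% CO2; luciferase detection reagent then added and luminescence measured.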
Pf growth 48h: inhibits P. falciparum growth in the first generation, 48 h. P. falciparum luciferase growth in erythrocytes, 48 h. AID 504832. 310,000 compounds, 5.9% hits. Potency, µM (titrated, usually from 28.7 µM), hits mostly inhibitors
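Growth was read as firefly luciferase luminescence after a 48 h, 37 C, 5% CO2 exposure of compounds to reporter-bearing P. falciparum cultures (0.1% parasitemia, 2% hematocrit final) in Albumax-supplemented RPMI 1640.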
Each line names hits and unclear results; the compound was inactive in the other large screens. Rows were chosen to be rich in hits. Some 11% of all compounds tested hit in one or more screens of this group. The call rests on the fitted dose curve; in most records, active means well fitted curve in the direction sought with a large enough effect; inconclusive means small, poorly fitted or top-dose-only effect, or another doubt; inactive means no such curve, though single readings can be large; an effect the other way counts as inactive or inconclusive.

O=C(NCCCN1CCOCC1)c1cc(-c2ccc(Cl)c(Cl)c2)on1	HCV inh 12.6µM, Pf growth 48h inconclusive
COc1cc(C(CC(=O)N2CCCC2)c2c(OC)cc(OC)c3ccc(=O)oc23)cc(OC)c1OC (stereo not given)	Pf growth 96h 13µM, Pf growth 48h 13µM
CCN(CC(=O)NCc1cccs1)C(=O)/C=C/c1ccc(OC)cc1OC	HCV inh 20µM
CCCCN(CC)c1nc(-c2ccncc2)nc2ccccc12	HCV inh 5.6µM, Pf growth 48h 2.9µM (no result: Pf growth 96h)
CCCn1nc(NC(=O)c2ccco2)c2cc3ccc(C)cc3nc21	HCV inh inconclusive (no result: Pf growth 96h)
CCOC(=O)Nc1c2ccccc2nc2ccccc12	Pf growth 96h 10µM, Pf growth 48h 15µM
Cc1ccccc1C(=O)N/N=C/c1ccc([N+](=O)[O-])s1	HCV inh inconclusive, Pf growth 96h 2.1µM (no result: Pf growth 48h)
Cc1ccc(Nc2nc(N)nc(CN3CCN(Cc4ccc5c(c4)OCO5)CC3)n2)cc1	Pf growth 48h 10.4µM (no result: Pf growth 96h)
COc1ccc(CNC(=O)CSc2nn3c(=O)c(C(C)(C)C)nnc3s2)cc1OC	HCV inh inconclusive, Pf growth 96h inconclusive, Pf growth 48h inconclusive
Cc1ccc2nc3c(c(N)c2c1)CCN3C	HCV inh inconclusive, Pf growth 96h inconclusive
CCc1nc2ccc(C(=O)N(CC)CCN(C)C)cn2c1N(CC)CCOC	none (no result: HCV inh, Pf growth 96h, Pf growth 48h)
CCOc1ccccc1NC(=O)CSc1nnc(CNC(=O)c2cc(OC)c(OC)c(OC)c2)o1	HCV inh inconclusive, Pf growth 96h inconclusive
O=C(NC1(Cc2ccccc2)CCN(CCCc2ccccc2)C1=O)c1ccccc1 (stereo not given)	HCV inh inconclusive, Pf growth 48h inconclusive
Cc1cccc(NC(=O)c2cc([N+](=O)[O-])ccc2N2CCCCC2)n1	HCV inh inconclusive, Pf growth 96h inconclusive
O=C(CS(=O)(=O)c1ccccc1)N1CCc2ccccc21	Pf growth 96h 0.828µM
O=C(Nc1ccc(F)cc1)N1CCN(c2ccc3nnc(-c4ccc(F)cc4)n3n2)CC1	HCV inh inconclusive, Pf growth 96h inconclusive (no result: Pf growth 48h)
c1cnc2nc3c4ccccc4c4ccccc4c3nc2c1	HCV inh 2.8µM (no result: Pf growth 96h, Pf growth 48h)
CC1=C(C(=O)Nc2ccccc2)C(c2ccc(Cl)cc2)n2c(s/c(=C/c3cccc(OCC(=O)O)c3)c2=O)=N1 (stereo not given)	Pf growth 48h 1.65µM
O=C(CSc1ccc2nnc(-c3ccccn3)n2n1)Nc1ccc2c(c1)OCO2	AMA1 RON2 block inconclusive, Pf growth 96h 1.9µM, Pf growth 48h 3.7µM
OC(COc1ccc2c(c1)CCC2)Cn1cnc2ccccc21 (stereo not given)	HCV inh inconclusive, Pf growth 48h 10µM
CN(C)c1ccc(C=c2c3cc(O)ccc3n3c2cc(-c2ccccc2)[n+]3C)cc1	AMA1 RON2 block 14µM, HCV inh inconclusive (no result: Pf growth 96h, Pf growth 48h)
CCOC(=O)/C(C)=N/Nc1nc(-c2ccc(NC(C)=O)cc2)cs1	HCV inh inconclusive, Pf growth 96h 10.4µM, Pf growth 48h inconclusive
Cc1c(CCOC(=O)C23CC4(C)CC(C)(CC(C)(C4)C2)C3)sc[n+]1CC(=O)c1ccccc1	Pf growth 48h inconclusive
COc1cccc(OC)c1C(=O)NC(=O)Nc1c(F)c(F)c(F)c(F)c1F	Pf growth 96h 2.08µM, Pf growth 48h 7.38µM
CCOC(=O)c1ccc(NC(=O)CCc2nc(-c3ccc(C)cc3)no2)cc1	HCV inh 8.91µM, Pf growth 96h 3.7µM, Pf growth 48h inconclusive
O=C(NCc1ccco1)C(c1ccc(F)cc1)N(CC1CCCO1)C(=O)Cn1nnc2ccccc21 (stereo not given)	none
c1ccc(CN2CCN(c3nc(-c4ccccc4)nc4ccccc34)CC2)cc1	AMA1 RON2 block inconclusive, Pf growth 48h 3.3µM (no result: Pf growth 96h)
CC(NC(=O)CN1C(=O)NC(Cc2ccccc2)(Cc2ccccc2)C1=O)C12CC3CC(CC(C3)C1)C2 (stereo not given)	Pf growth 96h 11.7µM (no result: Pf growth 48h)
Brc1ccc(-c2nnc3ccc(Nc4ccccc4)nn23)cc1	Pf growth 96h inconclusive (no result: AMA1 RON2 block)
CN(C)C(CNC(=O)c1cc(S(=O)(=O)N(C)c2ccc(F)cc2)ccc1Cl)c1cccs1 (stereo not given)	HCV inh inconclusive (no result: Pf growth 96h, Pf growth 48h)
CCc1nnc(NC(=O)CCC(=O)N2CCCC2)s1	none
CC(C)N1C/C(=C/c2cccnc2)C(=O)/C(=C/c2cccnc2)C1	HCV inh inconclusive, Pf growth 48h 13µM
CCOC(=O)C1CCCN(C(=O)c2cc3nc(-c4cccc(OC)c4)cc(C(F)(F)F)n3n2)C1 (stereo not given)	HCV inh inconclusive, Pf growth 48h 11.7µM (no result: Pf growth 96h)
Cc1ccccc1C(=O)Nc1cc(S(=O)(=O)N2CCCCC2)ccc1N1CCN(C)CC1	Pf growth 96h 9.3µM, Pf growth 48h inconclusive
Fc1ccc(CSc2nc3ncccc3[nH]2)cc1	Pf growth 48h inconclusive (no result: Pf growth 96h)
COc1cc(-c2nc(Cc3ccccc3Cl)no2)cc(OC)c1OC	HCV inh inconclusive, Pf growth 96h inconclusive
COc1ccc(-c2noc(-c3ccccc3C(=O)NCc3ccco3)n2)cc1	none
COc1cccc(C2NC(=O)NC(C)=C2C(=O)Nc2ccc(C)cc2)c1 (stereo not given)	Pf growth 48h inconclusive
Cc1sc2nc(SCC(=O)NCc3ccco3)n(CCc3ccccc3)c(=O)c2c1C	Pf growth 48h 12µM
C/C(=N\NC(=S)Nc1ccccc1C)c1cc2ccccc2o1	HCV inh inconclusive, Pf growth 96h 7.4µM, Pf growth 48h inconclusive
Cc1ccc(NC(=S)N=Nc2c(O)n(C)c3ccc(S(=O)(=O)N4CCOCC4)cc23)cc1C	Pf growth 48h 3.3µM
COc1ccc(C2c3ccc(O)cc3Oc3ncn(CCCO)c(=N)c32)cc1 (stereo not given)	Pf growth 96h inconclusive, Pf growth 48h inconclusive
O=C(Cn1cnc2ccccc21)N1CCN(S(=O)(=O)c2ccccc2)CC1	HCV inh inconclusive
O=C(NCc1ccc(Cl)cc1)c1cc2ccccc2oc1=O	Pf growth 96h 5.2µM
CCOC(=O)CC(=O)CSc1nc2ccccc2c(=O)n1-c1ccc(C(=O)NCCOC)cc1	Pf growth 96h inconclusive, Pf growth 48h 5.2µM
Cc1cccc(/C=N/NC(=O)c2cc(Br)ccc2O)n1	HCV inh 4µM, Pf growth 96h 12µM
CCOC1=C2[C@H](c3ccc(CC)cc3)N(S(=O)(=O)c3ccc(C)cc3)C[C@H]2C(C#N)(C#N)C(C#N)(C#N)C1	none (no result: HCV inh, Pf growth 96h, Pf growth 48h)
Cc1ccc2c(c1)N(C(=O)CCC(=O)N1CCOCC1)CC(C)O2 (stereo not given)	none
CC(=O)OCC1OC(n2ccc3ccccc32)C(OC(C)=O)C(OC(C)=O)C1OC(C)=O (stereo not given)	none (no result: Pf growth 96h)
COc1ccc(NC(=O)CCc2nc(-c3ccc(C)cc3)no2)cc1Cl	HCV inh inconclusive (no result: Pf growth 96h)
O=C(Nc1ccc(Nc2ccccc2)cc1)c1ccc(F)cc1	HCV inh 10µM, Pf growth 48h inconclusive
O=C(c1cccs1)N1CCN(c2nnc(-c3ccccc3)c3ccccc23)CC1	HCV inh inconclusive, Pf growth 96h inconclusive, Pf growth 48h inconclusive
O=C(COc1ccc(Br)cc1)N1CCN(Cc2c[nH]c3ccccc23)CC1	AMA1 RON2 block inconclusive, Pf growth 96h inconclusive (no result: Pf growth 48h)
Cc1cccc(NC(=O)CCNC(=O)c2ccco2)c1C	Pf growth 48h inconclusive
Cc1ccc(-c2nnc(N3CCN(C(=O)COc4ccccc4)CC3)c3ccccc23)cc1	HCV inh 13µM, Pf growth 96h 5.2µM (no result: Pf growth 48h)
Cc1ccc(S(=O)(=O)N(C)C)cc1-n1c(SCC(=O)Nc2ccccc2)nc2ccccc2c1=O	HCV inh inconclusive, Pf growth 96h inconclusive, Pf growth 48h inconclusive
CSc1ccc(S(=O)(=O)NC2CC3CCC2C3)cc1 (stereo not given)	Pf growth 96h inconclusive
